Assay outcomes (PubChem)
Sampled rows, rich in hits. Any-hit rate of the full collection: about 4.7%.
HSF1 inh: HSF1 inhibition; NIH3T3-HGL HSE-luciferase, MG132-induced, luminescence 8 h; stronger effect = lower value; activity change, negative = inhibition, % at 7.5 µM (by protocol); 300,000 tested, 0.77% active;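 active = more than half of replicate wells show activity change below -50%, luminescence cut by over half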;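 note: luciferase reports HSF-1 transcriptional activity via heat shock element; 0% = median of DMSO wells and -100% = zero luminescence signal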
TROY signal inh: inhibitors of TROY-dependent NF-kB signaling; Q293 LMP1-TROYcd NF-kB luciferase reporter, 4 h; inhibition, % at 10 µM; 360,000 tested, 0.98% active;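 active = compounds whose plate-normalised and pattern-corrected inhibition of the luciferase reporter signal at the single screening dose is 50% or more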
LMP1 NFkB inh: reduces LMP1-driven NF-kappaB luciferase signal | LMP1-induced NF-kappaB luciferase reporter cells, luminescence | inhibition, % at 12.5 µM | 350,000 tested, 0.69% active; in the data active = inhibition above about 41%;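 note: 0% = neutral control wells and 100% = reference inhibitor control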
HSP90 refold inh: blocks HSP90-mediated luciferase refolding in reticulocyte lysate. Rabbit reticulocyte lysate, luciferase refolding luminescence, 3 h. inhibition, % at 5.6 µM. 290,000 tested, 0.91% active;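 active = inhibition above the screen-wide mean plus 3 SD, computed separately per campaign, cut at about 16% in these data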;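 note: 0% = DMSO wells and 100% = 60 µM geldanamycin wells; inhibitors lower the luminescence because luciferase stays unfolded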
HSF-1 act: increases HSF-1 driven luciferase reporter signal. NIH3T3-HGL HSF-1 luciferase reporter, MG132, 8 h; 100% = twice DMSO control signal. activation, % at 9 µM. 300,000 tested, 1.7% active. AID 504408;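 active = mean replicate activation of at least 50% with a set share of replicates each reaching 50%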;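 note: 0% = median of the neutral control wells and 100% = twice that signal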
TWEAK-Fn14 inh: TWEAK-Fn14 signaling inhibition; 360,000 tested, 2% active; inhibition, % at 10 µM; AID 1159606; TWEAK-stimulated Fn14 reporter cells, luciferase luminescence, 8 h; in the data active = inhibition above about 50%
Starred values were filed as active, the others as inactive.

Results for O=C(NCc1ccncc1)[C@@H]1CCCN1C(=O)[C@H]1CCCN1C(=O)c1cccc(Cl)c1 ?
TROY signal inh: -1; TWEAK-Fn14 inh: 23

Results for Oc1ccc(CCNc2ncnc3ccc(Cl)cc23)cc1 ?
HSF1 inh: -38; TROY signal inh: 56*; LMP1 NFkB inh: 20; HSP90 refold inh: -1; HSF-1 act: -40; TWEAK-Fn14 inh: 94*

What do the screens show for `O=C(Nc1c(S(=O)(=O)c2ccc(Cl)cc2)csc1Br)c1ccccc1Cl`?
HSF1 inh: 8; TROY signal inh: -16; LMP1 NFkB inh: 9; HSP90 refold inh: 3; HSF-1 act: 54*; TWEAK-Fn14 inh: -1

What do the screens show for `COc1cc(-c2cnc3c(NC(C)=O)cc(-c4ccc(N5CCN(C)CC5)cc4)cn23)cc(OC)c1OC`?
TROY signal inh: 63*; TWEAK-Fn14 inh: 54*

What do the screens show for `CCN(CC)C(=O)C1=C(C)N(CCC2=CCCCC2)C(=O)C(CC(=O)NCCCN(C)C)C1` (stereo not given)?
TROY signal inh: 5; LMP1 NFkB inh: 2; TWEAK-Fn14 inh: 18

Results for O=C(CN1C(=O)c2ccccc2S1(=O)=O)c1ccc(OC(F)F)cc1 ?
HSF1 inh: -27; TROY signal inh: 82*; LMP1 NFkB inh: 82*; HSP90 refold inh: 0; HSF-1 act: -16; TWEAK-Fn14 inh: 98*

What do the screens show for `CC(C)C[C@H]1COc2cccc(N3CCN(Cc4ccccc4F)CC3)c2S(=O)(=O)N1`?
TROY signal inh: 17; TWEAK-Fn14 inh: 13

What do the screens show for `O=C(NCC1CCCCC1)c1ccc2sc([C@H]3C[C@H](O)[C@@H](CO)O3)nc2c1`?
TROY signal inh: 1; TWEAK-Fn14 inh: -6

How did CN(C)c1ccc(-c2nc3n(n2)C(c2cccnc2)C2=C(CC(C)(C)CC2=O)N3)cc1 (stereo not given) do in these assays?
HSF1 inh: -70*; TROY signal inh: 6; LMP1 NFkB inh: 1; HSP90 refold inh: -2; HSF-1 act: -76; TWEAK-Fn14 inh: -3

How did CCCCn1c(N)c(N(CCOC)C(=O)c2oc3c(Cl)cccc3c2C)c(=O)[nH]c1=O do in these assays?
TROY signal inh: 18; LMP1 NFkB inh: 0; TWEAK-Fn14 inh: 2

What do the screens show for `CN[C@H](C)C(=O)NC[C@H]1O[C@@H](n2cc(C)c(=O)[nH]c2=O)C[C@@H]1O`?
TROY signal inh: 3; LMP1 NFkB inh: -3; TWEAK-Fn14 inh: -3

How did COc1ccc(-c2nc(CN3CCC(C(=O)N4CCOCC4)CC3)c(C)o2)cc1C do in these assays?
HSF1 inh: 0; TROY signal inh: 13; LMP1 NFkB inh: 66*; HSP90 refold inh: -1; HSF-1 act: 2; TWEAK-Fn14 inh: -7

What do the screens show for `Oc1nc(Nc2cccc(Cl)c2)sc1/C=C1\C=Nc2ccccc21`?
HSF1 inh: 6; TROY signal inh: 83*; LMP1 NFkB inh: -25; HSP90 refold inh: 3; HSF-1 act: 9; TWEAK-Fn14 inh: 53*

Results for CCn1ccnc1CNC(=O)CC1C(=O)NCCN1Cc1ccc(OC)cc1OC (stereo not given) ?
HSF1 inh: -2; TROY signal inh: -29; LMP1 NFkB inh: 5; HSP90 refold inh: 5; HSF-1 act: -3; TWEAK-Fn14 inh: -9

Results for CCCc1[nH]c2ccc(C(=O)OC)cc2c1CCC ?
HSF1 inh: 9; TROY signal inh: -42; LMP1 NFkB inh: -2; HSP90 refold inh: 0; HSF-1 act: 8; TWEAK-Fn14 inh: -16

What do the screens show for `CCN(CC)CCCNC(=O)CSc1c2c(nc3cc(Cl)ccc13)CCCC2`?
HSF1 inh: 154; TROY signal inh: 13; LMP1 NFkB inh: -2; HSP90 refold inh: -2; HSF-1 act: 202*; TWEAK-Fn14 inh: 1

How did O=C(Nc1cccc(-c2csc(Nc3ccc(Cl)cc3)n2)c1)c1cc([N+](=O)[O-])cc(C(F)(F)F)c1 do in these assays?
HSF1 inh: 2; TROY signal inh: 3; LMP1 NFkB inh: -19; HSF-1 act: -13; TWEAK-Fn14 inh: 51*

Results for CC(=O)NC1C(O)OC(CO)C(O)C1O (stereo not given) ?
HSF1 inh: -8; TROY signal inh: -1; LMP1 NFkB inh: 80*; HSF-1 act: -3; TWEAK-Fn14 inh: -7

What do the screens show for `O=C(C1CCC1)N1CCc2cc(S(=O)(=O)N3CCN(c4ccccn4)CC3)ccc21`?
HSF1 inh: 25; TROY signal inh: -20; LMP1 NFkB inh: 7; HSP90 refold inh: 0; HSF-1 act: 63*; TWEAK-Fn14 inh: -34

What do the screens show for `CC(=O)Nc1cc(-c2ccccc2N(C)C)cn2c(-c3ccc(S(C)(=O)=O)cc3)cnc12`?
TROY signal inh: 1; TWEAK-Fn14 inh: -1

What do the screens show for `COc1ccccc1N1CCN(C2CCCN(C(=O)c3ccnc4ccc(C)cc34)C2)CC1` (stereo not given)?
HSF1 inh: -6; TROY signal inh: 0; LMP1 NFkB inh: 3; HSP90 refold inh: 0; HSF-1 act: -3; TWEAK-Fn14 inh: 8

What do the screens show for `C=CCOc1cccn2c(N(C)C(=O)c3ccncc3)c(CC)nc12`?
TROY signal inh: 5; TWEAK-Fn14 inh: 6

Results for O=C(N[C@@H](Cc1ccccc1)C(=O)N[C@@H](Cc1ccccc1)C(=O)O)OCc1ccccc1 ?
HSF1 inh: 5; TROY signal inh: 6; LMP1 NFkB inh: 0; HSF-1 act: -3; TWEAK-Fn14 inh: 5

How did O=C(CN1C(=O)c2ccccc2S1(=O)=O)c1ccccc1F do in these assays?
HSF1 inh: -52*; TROY signal inh: 78*; LMP1 NFkB inh: 45*; HSP90 refold inh: 12; HSF-1 act: -61; TWEAK-Fn14 inh: 93*

What do the screens show for `C[C@@H](NC(=O)[C@@H]1CCCN1C(=O)[C@@H]1CCCN1C(=O)c1ccccc1)c1ccccc1`?
TROY signal inh: -5; TWEAK-Fn14 inh: 23

What do the screens show for `N/C(=N\OC(=O)c1ccoc1)c1ccc(Br)cc1`?
HSF1 inh: 30; TROY signal inh: -23; LMP1 NFkB inh: -44; HSP90 refold inh: 5; HSF-1 act: 69*; TWEAK-Fn14 inh: 0

What do the screens show for `CCc1nc2ccc(C(=O)NC3CCN(Cc4ccccc4)CC3)cn2c1N(C)Cc1ccc(N(C)C)cc1`?
TROY signal inh: 8; TWEAK-Fn14 inh: -12

How did CN(C)S(=O)(=O)c1cccc(NC(=S)Nc2cccc3cnccc23)c1 do in these assays?
HSF1 inh: -6; TROY signal inh: 44; LMP1 NFkB inh: 21; HSP90 refold inh: 12; HSF-1 act: -15; TWEAK-Fn14 inh: 73*

Results for NC(=S)N=Nc1ccc(NN=C(N)N)cc1 ?
HSF1 inh: 3; TROY signal inh: 17; LMP1 NFkB inh: 86*; HSP90 refold inh: 0; HSF-1 act: 12; TWEAK-Fn14 inh: 12

What do the screens show for `CCOC(=O)c1cc2c(c(-c3cccc(C#Cc4ccc(OC)c(OC)c4)c3)n1)[C@@H](CCO)N(S(=O)C(C)(C)C)C2` (stereo not given in full)?
TROY signal inh: 9; TWEAK-Fn14 inh: -34
